Test systems include HCT-15 colon; HT29 colon; SNB-75 CNS; SNB-19 CNS; U251 CNS; PC-3 prostate; SK-MEL-5 melanoma; UACC-62 melanoma; LOX IMVI melanoma; SK-MEL-28 melanoma.
Common to all, as to assay: NCI-60 one-dose screen, 48 h (100 = growth as untreated, 0 = no growth, -100 = all killed)
Common to all, as to settings: 10 µM unless noted

Compounds without any hit were thinned out: in the full panel of roughly 83,000, 20% have a hit.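 Activity criterion: percent growth below 10, measured after cells in 96-well plates were exposed to a single compound concentration for 48 hours.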 Unmarked numbers belong to inactive results. Active and inactive are the calls of the source.

In the case of `Cc1cc(NCc2cc(Nc3ccnc4cc(Cl)ccc34)ccc2F)nc(Cl)n1`, the growth in the assay with HCT-15 colon was 27%; in the assay with HT29 colon, 28.1%; in the assay with SNB-75 CNS, 71.5%; in the assay with SNB-19 CNS it was 58.3%; in the assay on U251 CNS, 44.8%; in the assay on PC-3 prostate, 34.9%. Moreover, the growth was 3.73% (active) in the assay on SK-MEL-5 melanoma, 45.2% in the assay on UACC-62 melanoma, 34.9% in the assay with LOX IMVI melanoma and 72.1% in the assay on SK-MEL-28 melanoma.

With `COC(=O)[C@]12CC[C@@H](C)[C@H](C)[C@@H]1C1=CC[C@@H]3[C@@]4(C)C(C=O)=C[C@@](C)(COC(=O)c5ccco5)[C@@H]4C(=O)C[C@@]3(C)[C@]1(C)CC2`, the growth was 25.2% with HCT-15 colon; 29.9% in the assay with HT29 colon; 34.8% in the assay with SNB-75 CNS; 39.7% in the assay on SNB-19 CNS; 33.9% in the assay with U251 CNS; 11.1% in the assay on PC-3 prostate. Further, the growth with SK-MEL-5 melanoma is -84.8% (active); in the assay with UACC-62 melanoma, -23.8% (active); in the assay on LOX IMVI melanoma, 26.6%; in the assay on SK-MEL-28 melanoma, 24.9%.

Regarding `CC(=O)N1N=C(c2ccc(Nc3nc(Nc4ccc(F)cc4)nc(Nc4ccc(F)cc4)n3)cc2)CC1c1cccc([N+](=O)[O-])c1` (stereo not given), the growth in the assay with HCT-15 colon is 91.7%; in the assay on HT29 colon, 48.5%; in the assay with SNB-75 CNS it was 21.8%; in the assay on SNB-19 CNS, 92.5%; in the assay with U251 CNS, 86.7%; with PC-3 prostate, 70.9%. Besides, the growth was 78.8% with SK-MEL-5 melanoma, 92.6% in the assay with UACC-62 melanoma, 87.9% in the assay on LOX IMVI melanoma and 74.4% in the assay with SK-MEL-28 melanoma.

As to `NS(=O)(=O)c1ccc(-n2nc(C(=O)N/N=C\c3ccc(F)cc3)cc2-c2ccc(Cl)cc2)cc1`, the growth in the assay on HCT-15 colon was 98.4%; in the assay on HT29 colon, 118%; with SNB-75 CNS, 57.1%; with SNB-19 CNS, 85.5%; in the assay with U251 CNS it was 93.3%; in the assay on PC-3 prostate, 81.9%. Further, the growth in the assay on SK-MEL-5 melanoma was 93.5%; in the assay on UACC-62 melanoma it was 81.8%; in the assay on LOX IMVI melanoma, 90.9%; in the assay on SK-MEL-28 melanoma, 98.8%.

Take `CCCCCCN(CCCCCC)c1ccc(/C=C2/SC(=O)N(c3nc(N4CCCC4)nc(N4CCCC4)n3)C2=O)c(C)c1`: the growth with HCT-15 colon is 57.9%; in the assay on HT29 colon, 51.8%; with SNB-75 CNS it was 83.3%; with SNB-19 CNS it was 84.4%; with U251 CNS it was 53.9%; with PC-3 prostate, 53.2%. The growth in the assay on SK-MEL-5 melanoma is 58.6%; in the assay on UACC-62 melanoma, 52.7%; in the assay with LOX IMVI melanoma it was 71.8%; with SK-MEL-28 melanoma, 74.3%.

On to `O=C(COc1ccc(/C=C2\Oc3ccccc3C2=O)cc1)Nc1nc2c(s1)CCCC2`, for which the growth with HCT-15 colon is 89.7%; in the assay with HT29 colon, 30.2%; in the assay on SNB-75 CNS, -76.6% (active); with SNB-19 CNS it was 83%; with U251 CNS, -44.4% (active); in the assay with PC-3 prostate it was 12.3%. The growth in the assay with SK-MEL-5 melanoma is 103%; with UACC-62 melanoma it was 75.6%; in the assay with LOX IMVI melanoma it was -57.3% (active); in the assay with SK-MEL-28 melanoma it was 117%.

Turning to `O=C(Nc1ccccc1)Nc1cccc(Oc2nnc(Cl)c3ccccc23)c1`, the growth in the assay with HCT-15 colon was 36.4%; in the assay on HT29 colon it was 23.8%; with SNB-75 CNS, -42% (active); in the assay on SNB-19 CNS it was 9.64% (active); with U251 CNS, 4.84% (active); in the assay on PC-3 prostate it was 25.9%. Moreover, the growth is 32.9% in the assay with SK-MEL-5 melanoma, 41.3% in the assay on UACC-62 melanoma, 32.1% in the assay on LOX IMVI melanoma and 44.2% in the assay on SK-MEL-28 melanoma.

As to `Oc1ccc(CN2CCC(N3CCOCC3)CC2)c2cccnc12`, the growth in the assay with HCT-15 colon is 17.7%; in the assay with HT29 colon it was 103%; in the assay on SNB-75 CNS, 32%; with SNB-19 CNS it was 17.6%; in the assay on U251 CNS, 16.9%; in the assay with PC-3 prostate, 15.3%. Further, the growth was -45.8% (active) in the assay on SK-MEL-5 melanoma, 12.9% in the assay with UACC-62 melanoma, 15.2% in the assay with LOX IMVI melanoma and 39.5% in the assay on SK-MEL-28 melanoma.

`CN1CCN(CCCOc2ccc3nc(Nc4ccc(F)c(F)c4)ccc3c2)CC1`: the growth in the assay on HCT-15 colon is -29.3% (active); in the assay with HT29 colon it was -36.2% (active); with SNB-75 CNS, 24.3%; with SNB-19 CNS, 26.5%; in the assay on U251 CNS, 13.7%; in the assay with PC-3 prostate, 22.5%. The growth in the assay on SK-MEL-5 melanoma was -6.85% (active); with UACC-62 melanoma it was -67.1% (active); in the assay with LOX IMVI melanoma it was -89.5% (active); in the assay on SK-MEL-28 melanoma, -67.4% (active).

Regarding `CCN(CC)CCCNc1ccc(Nc2ccc(OC)cc2)cc1`, the growth is 105% with HCT-15 colon; 67.5% in the assay on HT29 colon; 80% in the assay with SNB-75 CNS; 102% in the assay with SNB-19 CNS; 79.8% in the assay on U251 CNS; 55.3% with PC-3 prostate. Moreover, the growth with SK-MEL-5 melanoma was 91.2%; in the assay on UACC-62 melanoma, 95.8%; with LOX IMVI melanoma, 86.4%; in the assay with SK-MEL-28 melanoma it was 101%.

Take `CN1CCN(C(=O)c2c3c(n4ccccc24)C(=O)c2ncccc2C3=O)CC1`: the growth with HCT-15 colon was 46%; in the assay on HT29 colon, 93.3%; in the assay with SNB-75 CNS it was 39.9%; with SNB-19 CNS it was 50.4%; in the assay with U251 CNS, 66.5%; in the assay with PC-3 prostate, 54.8%. The growth with SK-MEL-5 melanoma was 65.6%; in the assay with UACC-62 melanoma, 39.3%; in the assay with LOX IMVI melanoma, 30.3%; in the assay on SK-MEL-28 melanoma it was 103%.

Consider `CCN(CC)CCCC(C)Nc1c2ccc(Cl)cc2nc2ccc(O)cc12` (stereo not given), for which the growth with HCT-15 colon is 42.3%; in the assay on HT29 colon, 48.2%; with SNB-75 CNS, 35.3%; in the assay on SNB-19 CNS, 44.8%; in the assay on U251 CNS it was 32.5%; in the assay with PC-3 prostate, 48.7%. Moreover, the growth with SK-MEL-5 melanoma is 34.7%; in the assay on UACC-62 melanoma, 82.3%; with LOX IMVI melanoma it was 0.124% (active); with SK-MEL-28 melanoma, 57.5%.

Regarding `Cc1c(C(=O)NC(Cc2ccccc2)C(O)C(=O)NCc2ccc(F)cc2)[nH]c2ccccc2c1=O` (stereo not given), the growth in the assay with HCT-15 colon is 103%; in the assay with HT29 colon it was 102%; in the assay with SNB-75 CNS, 99.1%; with SNB-19 CNS, 100%; in the assay on U251 CNS, 90.2%; with PC-3 prostate, 103%. The growth with SK-MEL-5 melanoma is 103%; in the assay with UACC-62 melanoma, 111%; in the assay with LOX IMVI melanoma, 101%; in the assay with SK-MEL-28 melanoma, 107%.

For the origin of these results see PubChem BioAssay (NCI).
